# Screen size: about 2,700 compounds; about 160 (5.9%) showed an effect of 50% or more. The full list was thinned out, with strong results kept by preference.
# Target: Nonstructural protein 3 (Zika virus) (UniProt A0A024AXB9)
# [1] = PRVABC59, Concentration 15.0 uM, Number of replicates 1.0
# Sequence of Nonstructural protein 3 (Zika virus) (A0A024AXB9 as listed by the source): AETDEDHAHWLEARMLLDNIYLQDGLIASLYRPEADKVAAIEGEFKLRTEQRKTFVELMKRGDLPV
smiles,measurement,setting,value
Cc1cc(CO)c2cccc(CC(=O)Nc3cc(C)[nH]n3)c2n1,inhibition,"PRVABC59, Concentration 49.95 uM, Number of replicates 2.0, Standard deviation 1.1960706203468343 %",0.209%
same,inhibition,"PRVABC59, Concentration 99.9 uM, Number of replicates 2.0, Standard deviation 0.6463869966486608 %",7.1%
CNC(=O)c1nc(Cl)ccc1NS(=O)(=O)c1ccc(Oc2ccccc2Cl)cc1,inhibition,"PRVABC59, Concentration 49.5 uM, Number of replicates 2.0, Standard deviation 0.024233932131581936 %",-1.72%
O=C(Nc1nc(Cl)nc2nc[nH]c12)c1cc(Cl)ccc1NS(=O)(=O)c1ccc(Oc2ccccc2Cl)cc1,inhibition,[1],22.5%
Cc1nn([C@@H](C)c2nnnn2C2CC2)cc1C1CCNCC1,inhibition,"PRVABC59, Concentration 49.5 uM, Number of replicates 2.0, Standard deviation 2.3033064314790743 %",-1.29%
same,inhibition,"PRVABC59, Concentration 99.01 uM, Number of replicates 2.0, Standard deviation 2.6844291293545366 %",-0.376%
same,inhibition,"PRVABC59, Concentration 198.0 uM, Number of replicates 2.0, Standard deviation 0.3562668047004051 %",-3.04%
CC(C)(C)c1csc(NC(=O)c2cc(Cl)ccc2NS(=O)(=O)c2ccc(Oc3ccccc3Cl)cc2)n1,inhibition,[1],22.1%
Cc1cc(CO)c2cccc(Cc3ccccc3NC(=O)c3nc(-c4ccccc4)oc3C(F)(F)F)c2n1,inhibition,"PRVABC59, Concentration 49.95 uM, Number of replicates 2.0, Standard deviation 1.8373680900098652 %",5.06%
same,inhibition,"PRVABC59, Concentration 99.9 uM, Number of replicates 2.0, Standard deviation 1.2469667752869535 %",9.26%
Cc1cc(CO)c2cccc(NC(=O)[C@H]3CCNC3)c2n1,inhibition,"PRVABC59, Concentration 49.95 uM, Number of replicates 2.0, Standard deviation 1.562551081581127 %",-4.16%
same,inhibition,"PRVABC59, Concentration 99.9 uM, Number of replicates 2.0, Standard deviation 2.5850257028478962 %",4.64%
Cc1cc(CO)c2cccc(Cc3cccc(NC(=O)c4nc(C5CCNCC5)oc4C)c3)c2n1,inhibition,"PRVABC59, Concentration 49.95 uM, Number of replicates 2.0, Standard deviation 2.83494201600161 %",-5.64%
same,inhibition,"PRVABC59, Concentration 99.9 uM, Number of replicates 2.0, Standard deviation 2.936734747350333 %",-6.74%
Cc1cc(CO)c2cccc(NC(=O)c3nc(C4CCNCC4)oc3C)c2n1,inhibition,"PRVABC59, Concentration 49.95 uM, Number of replicates 2.0, Standard deviation 16.97136657317194 %",81.5%
same,inhibition,"PRVABC59, Concentration 99.9 uM, Number of replicates 2.0, Standard deviation 2.022315036184036 %",88.9%
Cc1cc(CO)c2cccc(NC(=O)c3nc(-c4ccccc4)oc3C(F)(F)F)c2n1,inhibition,"PRVABC59, Concentration 49.95 uM, Number of replicates 2.0, Standard deviation 2.699761899961709 %",15.3%
same,inhibition,"PRVABC59, Concentration 99.9 uM, Number of replicates 2.0, Standard deviation 2.5993991268892636 %",24.8%
Cc1cc(CO)c2cccc(Cc3ccccc3NC(=O)c3nc(C4CCNCC4)oc3C)c2n1,inhibition,"PRVABC59, Concentration 49.95 uM, Number of replicates 2.0, Standard deviation 3.130141914719793 %",12.3%
same,inhibition,"PRVABC59, Concentration 99.9 uM, Number of replicates 2.0, Standard deviation 0.6412983547468495 %",60.8%
Cc1cc(N)c2cc(Cl)cc(Cl)c2n1,inhibition,"PRVABC59, Concentration 99.9 uM, Number of replicates 2.0, Standard deviation 12.824277322413067 %",-8.83%
COC(=O)c1ccc(F)c(Cn2cc(C3CCNCC3)c(C)n2)c1,inhibition,"PRVABC59, Concentration 49.5 uM, Number of replicates 2.0, Standard deviation 1.8234550992150553 %",1.56%
same,inhibition,"PRVABC59, Concentration 99.01 uM, Number of replicates 2.0, Standard deviation 0.947622366220452 %",0.074%
same,inhibition,"PRVABC59, Concentration 198.0 uM, Number of replicates 2.0, Standard deviation 0.08409628118336304 %",3.65%
COc1cc(COc2cc(C)nc3ncnn23)nc(N2CCNCC2)n1,inhibition,"PRVABC59, Concentration 49.5 uM, Number of replicates 2.0, Standard deviation 2.68247440066745 %",1.51%
same,inhibition,"PRVABC59, Concentration 99.01 uM, Number of replicates 2.0, Standard deviation 1.6078501771858478 %",0.374%
same,inhibition,"PRVABC59, Concentration 198.0 uM, Number of replicates 2.0, Standard deviation 1.0644090707345926 %",1.09%
O=C(NCCCSc1ccccc1)c1cc(Cl)ccc1NS(=O)(=O)c1ccc(Oc2ccccc2Cl)cc1,inhibition,[1],21.8%
N#C[C@@H](NC(=O)c1cc(Cl)ccc1NS(=O)(=O)c1ccc(Oc2ccccc2Cl)cc1)c1ccc(F)cc1,inhibition,[1],28.7%
